Rows were chosen to be rich in hits. Some 6% of all compounds tested hit in one or more screens of this group.
D1 agonist: agonists of human D1 dopamine receptor; P21728; HEK293 T-REx D1 cells, calcium flux, agonist mode; activation, % at 2 µM; actives 1% (n = 360,000); in the data active = activation above about 30%; also: 0% is about no effect
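Agonism was scored from calcium flux recorded over 180 s (1 read/s) after pintool compound addition, following a 10-cycle baseline. Cells were inducible force-coupled HEK293 TREx D1, plated overnight at 30 C and loaded with no-wash calcium dye.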
D3 ag: D3 dopamine receptor (human) agonism. P35462. D3R DiscoveRx beta-arrestin cells, luminescence, 90 min. max activation, %. actives 0.58% (n = 410,000). AID 652048; in the data active = max activation above about 30%; also: 0% is about no effect
Target sequence (P35462 whole entry, looked up): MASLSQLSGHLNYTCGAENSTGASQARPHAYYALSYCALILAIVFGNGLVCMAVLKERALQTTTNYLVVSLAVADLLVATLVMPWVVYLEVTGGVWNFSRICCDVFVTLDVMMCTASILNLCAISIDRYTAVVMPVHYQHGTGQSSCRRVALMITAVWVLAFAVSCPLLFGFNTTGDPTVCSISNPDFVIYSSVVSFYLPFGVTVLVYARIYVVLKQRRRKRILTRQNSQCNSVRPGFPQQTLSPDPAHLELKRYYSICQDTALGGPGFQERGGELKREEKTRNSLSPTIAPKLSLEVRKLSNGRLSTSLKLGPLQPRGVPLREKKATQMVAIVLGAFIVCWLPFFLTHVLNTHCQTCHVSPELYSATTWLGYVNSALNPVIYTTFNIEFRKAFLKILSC
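Cells at 1500/well, incubated overnight, then treated with pinned compounds (dopamine as control) for 90 min at 37 degrees C. DiscoveRx reagent added for 30 - 60 minutes at room temperature; luminescence read.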
D1 antagonist: blocks dopamine activation of the human D1 receptor; actives 3.2% (n = 360,000); activity change, negative = inhibition, % at 10 µM; HEK293 TREx D1 cells, calcium flux, dopamine EC80; hits give low values; AID 504652; in the data active = activity change below about -30%; also: % is scaled to controls: 0 for no effect and ±100 for the full control effect
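Antagonism measured as reduced calcium response to an EC80 dopamine addition following 180 s compound pre-read; cells were inducible HEK293 Trex D1 plated overnight at 30 C, read kinetically at 1 cycle/sec.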
D1 potentiator: potentiators of human D1 dopamine receptor; actives 0.036% (n = 360,000); potentiation, % at 10 µM; HEK293 TREx D1 cells, calcium flux, dopamine EC20 potentiation; P21728; in the data active = potentiation above about 30%; also: 0% is about no effect
DRD3 antagonist: blocks the human D3 dopamine receptor; P35462; D3R cells, DiscoveRx beta-arrestin luminescence, antagonist mode; hits give low values; max response, negative = inhibition, %; actives 2.5% (n = 360,000); AID 652054; in the data active = max response below about -50%; inconclusive = no clear call, values can overlap the other calls; also: % is scaled to controls: 0 for no effect and ±100 for the full control effect
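Cells plated overnight at 1500 cells/well, then exposed to library compounds with dopamine controls for 90 minutes at 37 degrees C. DiscoveRx reagent added for 30–60 minutes at room temperature; luminescence read, quantitative HTS format.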
* marks the source's active call; other numbers are inactive results; ? = inconclusive; / = no result shown.

SMILES	D1 agonist	D3 ag	D1 antagonist	D1 potentiator	DRD3 antagonist
Cc1ccc(Cl)cc1Nc1nc2ccccc2c2nncn12	-1	5	9	-3	/
CN1CCN(S(=O)(=O)c2cccc(C(=O)Nc3nc(-c4ccccc4)cs3)c2)CC1	15	-5	-32*	-5	?
Cc1ccc(C(=O)c2sc(Nc3ccccc3F)c(S(=O)(=O)c3ccccc3)c2N)c(C)c1	18	-20	-6	-3	/
N#Cc1c(N2CCN(C(=O)c3ccco3)CC2)nc(-c2ccccc2)c2c1CCCC2	3	38*	11	1	18
CCN1CCN(c2ccc(NC(=O)c3ccco3)cc2Cl)CC1	3	-10	-5	-11	2
O=C(c1cccc(S(=O)(=O)N2CCCCC2)c1)N(CCc1ccccc1)Cc1ccccc1	10	-13	-9	0	-9
Cc1ccc(C)c(NC(=S)NCC(c2ccccc2)N(C)C)c1 (stereo not drawn)	11	-39	-5	3	-60*
O=C(CSc1ncc(-c2ccc(F)cc2)n1Cc1ccco1)Nc1nccs1	20	16	6	-4	6
CSCCCNC(=O)c1ccc(OC2CCN(CCc3ccccc3)CC2)cc1	9	-20	-5	-9	-85*
COc1ccc(Nc2nc(C#N)nc(NC3CCCC3)n2)cc1	0	/	-36*	-1	/
O=C(Nc1ccncc1NC(=O)c1cccc([N+](=O)[O-])c1)c1cccc([N+](=O)[O-])c1	0	6	-8	-2	21
Cc1nc2ccc([N+](=O)[O-])cc2c(=O)n1Cc1ccc([N+](=O)[O-])cc1	5	0	-62*	-6	-1
OC(CNC1Cc2ccccc2C1)COc1ccc(Cl)cc1 (stereo not drawn)	40*	-11	16	-3	?
Cc1cc(CNC(=O)Cc2ccccc2)c2ccccc2n1	2	-14	2	2	5
CCOC(=O)c1ccc(NC(=O)CC2COc3ccccc3O2)cc1 (stereo not drawn)	0	-6	-30*	1	22
CCOc1ccc(OCC)c(NC(=O)C(NS(=O)(=O)c2ccc(Br)s2)c2ccccc2)c1 (stereo not drawn)	2	6	-13	-4	/
Cc1cccc(C(=O)NC(=S)NNC(=O)c2ccccc2Cl)c1	301*	4	-35*	-4	2
CC1(C)CC(=O)C2=C(C1)OC1=C(C(=O)CC(C)(C)C1)C2c1cccc([N+](=O)[O-])c1	/	-13	/	/	-78*
COc1ccccc1CN(Cc1nc2ccccc2c(=O)[nH]1)C(=O)Nc1ccc(C)cc1	0	0	6	-3	8
CC(=O)c1c(C)n(-c2ccc(C)cc2)c2ccc(OC(=O)COc3ccccc3)cc12	7	-12	-2	-5	/
CC1=NN(C(=S)Nc2ccccc2)C(c2ccccc2)C1 (stereo not drawn)	1	-8	-2	1	?
O=C(O)c1sccc1Oc1ccc(NS(=O)(=O)c2ccc(Cl)cc2)cc1	3	2	5	-4	17
CC(=O)Nc1cccc(NC(=O)CSc2cn(CC(=O)N3CCCCCC3)c3ccccc23)c1	1	-6	4	-1	/
COc1ccc(/C=N/N=C2\CC3CCC2(C)C3(C)C)cc1O (stereo not drawn)	3	1	6	-1	12
COc1ccc(/C=C(\C#N)C(=O)NCC2CCCO2)cc1OC (stereo not drawn)	2	-1	7	1	13
SMILES	D1 agonist	D3 ag	D1 antagonist	D1 potentiator	DRD3 antagonist
CC1(C(=O)NCc2ccc3c(c2)OCO3)CCN1C(=O)CC1CCCC1 (stereo not drawn)	/	-6	/	/	-23
O=C(c1ccc(S(=O)(=O)N2CCCCC2)cc1)N1CCCC(C(F)(F)F)C1 (stereo not drawn)	2	7	-3	1	10
COc1cc(CCC(=O)Nc2ncc(C)s2)cc(OC)c1OC	1	-1	5	-7	3
Cc1ccc(N(CCC#N)C(=O)COC(=O)c2ccccc2SCC(=O)N2CCCC2)cc1	0	4	30	0	9
Oc1ccc(CN2CCCCC2)c2cccnc12	2	-32	2	2	?
Cc1ccc(C)c(NC(=O)/C(C#N)=C/c2ccc(C(C)C)cc2)c1	2	6	16	1	/
CN1CCC2CC1c1cc(-c3ccc(C(F)(F)F)cc3)ccc12 (stereo not drawn)	/	4	/	/	41
CC(=O)Nc1cc(-c2cccc(C(=O)NCCN(C)C)c2)cn2c(-c3ccc(S(C)(=O)=O)cc3)cnc12	/	1	/	/	-8
CC(C)C(=O)C1=Cc2cccc([N+](=O)[O-])c2OC1N1CCOCC1 (stereo not drawn)	0	-8	-36*	-1	-54*
O=C(OCc1cn([C@H]2C[C@H](c3ccc(Cl)cc3)N(CC3CCCCC3)C[C@@H]2O)nn1)c1ccccc1	/	3	/	/	-18
COc1cc(C(=O)Nc2cccc(OCc3cc(=O)n4c(C)csc4n3)c2)cc(OC)c1OC	-1	7	-8	0	/
Cc1ccc(C2CC(c3cccs3)=NN2S(=O)(=O)c2ccc(C)cc2)cc1 (stereo not drawn)	7	2	-33*	-1	-11
O=S(=O)(NCC(c1cccnc1)N1CCN(c2ccc(F)cc2)CC1)c1cccs1 (stereo not drawn)	-2	-7	-31*	-3	0
COc1ccc(C(=O)NCCN2CCN(C(=O)c3ccc(OC)cc3)CC2)cc1	1	-15	1	3	-83*
CCCCN(CCCC)CC(O)c1cc(Cl)cc2c1-c1ccc(Cl)cc1/C2=C/c1ccc(Cl)cc1 (stereo not drawn)	/	7	/	/	/
COc1ccc(CCN(C)Cc2ccc(OCc3ccccc3)c(OC)c2)cc1OC	87*	-24	-42*	-12	?
Cc1ccc(C(=O)c2c3ccc(N)cc3nn2CCC(N)=O)cc1	3	-13	3	-9	-73*
CCOCCc1nn2c(=O)cc(COC(=O)c3ccccc3Br)nc2s1	0	-4	-6	-5	/
CCC(C)n1c(NC(=O)c2ccccc2)c(C#N)c2nc3ccccc3nc21 (stereo not drawn)	4	-2	-5	3	-11
Cn1c(NCCO)nc2c1c(=O)n(Cc1cccc(F)c1)c(=O)n2C	0	0	-5	1	/
COc1ccc(C(=O)NNC(=O)C2CCCO2)cc1 (stereo not drawn)	0	0	-31*	-3	7
COc1ccccc1CNC(=O)C1CCN(S(=O)(=O)c2ccc(-n3cnnn3)cc2)CC1	5	3	-39*	-7	2
Cc1ccc(CN2CCSc3ccc(C(=O)N4CCN(c5ccc(Cl)cc5)CC4)cc32)cc1	0	1	5	0	/
COc1ccc(/C=C/c2ccncc2)cc1	2	-11	-34*	-9	22
O=C(NC1CCCCC1)C1CCN(S(=O)(=O)c2cccc3cccnc23)CC1	3	-10	-65*	-9	-25

Screening results from PubChem.
